Results filed as inconclusive are left out. Where a call stands in place of a potency, no number is given. Calls of active or inactive are those of the source. Unless noted, calls follow the shape of the dose curve; as a rule, active = well fitted curve in the direction sought with a large enough effect in the repeat runs; inconclusive = weak or mixed curves; inactive = no such curve, though single readings can be large; an effect the other way counts as inactive or inconclusive.
Key:
[1] = qHTS assay to identify small molecule agonists of the vitamin D receptor (VDR) signaling pathway - cell viability counter screen (AID 743224); also: series mostly up to about 63 µM; nearly all actives have a fitted effect of over 50% in size
Procedure, shortened: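 VDR-bla cell line, quantitative HTS format; 16 h compound incubation (37C, 5% CO2); ATP-based CellTiter-Glo luminescence measured in the reporter assay wells.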

[2] = qHTS assay to identify small molecule antagonists of the vitamin D receptor (VDR) signaling pathway - cell viability counter screen (AID 743225); also: nearly all actives have a fitted effect of over 50% in size
Procedure, shortened: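 HEK293T VDR-bla; cpd + 1a,25-(OH)2D3 3 nM final, 16 h 37C/5% CO2; B/G FRET substrate 2 h RT; then CellTiter-Glo 30 min RT, luminescence.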

[3] = qHTS assay to identify small molecule agonists of the NFkB signaling pathway (AID 1159509; active = well fitted curve in the direction sought with a large enough effect in the signal ratio in the repeat runs, not every such curve was filed as active; the % refers to the signal ratio; also: series mostly up to about 61 µM)
Procedure, shortened: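 After overnight attachment, reporter cells received test compounds, DMSO or positive controls and were incubated 5 hr at 37 C. FRET substrate was then added for 1.5 hr at room temperature before dual-emission fluorescence reading.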

[4] = qHTS assay to identify small molecule agonists of the NFkB signaling pathway - cell viability counter screen (AID 1159515; calls by dose curve; also: series mostly up to about 61 µM; nearly all actives have a fitted effect of over 55% in size)
Procedure, shortened: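 Viability in NFkB-bla ME-180 cells was measured by CellTiter-Glo luminescence, 30 min room temperature, in wells already treated 5 hr with compounds and read for reporter FRET.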

[5] = qHTS assay to identify small molecule agonists of the endoplasmic reticulum stress response signaling pathway (AID 1159516; active = well fitted activation curve with a large enough effect in the signal ratio in the repeat runs, not every such curve was filed as active; the % refers to the signal ratio)
Procedure, shortened: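 ER stress element reporter (bla) in HeLa. 1,500 cells/well, overnight attachment; 5 hr compound; 2 hr RT substrate; dual-emission fluorescence.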

[6] = qHTS assay to identify small molecule agonists of the endoplasmic reticulum stress response signaling pathway - cell viability counter screen (AID 1159517; calls by dose curve;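 also: HeLa cells carrying an ER stress response element beta-lactamase reporter; series mostly up to about 61 µM; nearly all actives have a fitted effect of over 50% in size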)
Procedure, shortened: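 Luminescence readout: CellTiter-Glo, 30 min RT, same wells as the ESRE-bla reporter read. HeLa ESRE-bla, 1,500 cells/well, o/n 37 C; cpd 5 hr 37 C/5% CO2.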

[7] = molecular target: Nuclear receptor ROR-gamma (Homo sapiens) (UniProt P51449); experiment: qHTS assay to identify small molecule antagonists of the retinoid-related orphan receptor gamma (ROR-gamma) signaling pathway (AID 1159521;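 also: CHO cells with doxycycline inducible ROR-gamma driving an RORE luciferase reporter; top concentration of the series differs between compounds; nearly all actives have a fitted effect of over 50% in size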)
Procedure, shortened: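 Cells were plated, rested 4 h at 37 C, exposed to compounds for 2 h, then given 1 uM final doxycycline hyclate to induce RORγ expression. After 16 h, ONE-Glo luminescence from the ROR response element reporter was measured.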

[8] = qHTS assay to identify small molecule agonists of the AP-1 signaling pathway - cell viability counter screen (AID 1159525; calls by dose curve; also: nearly all actives have a fitted effect of over 55% in size)
Procedure, shortened: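 ME-180 AP-1-bla, 2500 cells/well, Opti-MEM + 0.5% dialyzed FBS; overnight 37 °C; cpd 15-pt titration, 5 h 37 °C; CellTiter-Glo 30 min RT; luminescence read; normalised to TOAB and DMSO controls.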

[9] = qHTS assay to identify small molecule agonists of the AP-1 signaling pathway (AID 1159526; calls by dose curve)
[10] = qHTS assay to identify small molecule agonists of the RXR signaling pathway - cell viability counter screen (AID 1159529)
Procedure, shortened: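 Steps: seed RXR-alpha-UAS-bla HEK 293T cells in assay medium containing 2% charcoal-stripped FBS; incubate 5 hr; add compounds in DMSO; incubate 16 hr at 37 C; after the bla read, add CellTiter-Glo and read luminescence at 30 min.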

[11] = qHTS assay to identify small molecule antagonists of the retinoid acid receptor (RAR) signaling pathway - cell viability counter screen (AID 1159551); also: nearly all actives have a fitted effect of over 35% in size
Procedure, shortened: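 Following overnight attachment, C3RL4 reporter cells received DMSO-dissolved compounds and then retinol (1 uM final). Six hours later at 37 C, ATP content was measured by CellTiter-Glo luminescence.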

[12] = qHTS assay to identify small molecule antagonists of the retinoic acid receptor (RAR) signaling pathway (AID 1159552; also: nearly all actives have a fitted effect of over 50% in size)
Procedure, shortened: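 Retinol at 1 uM final stimulated RARE-luciferase expression in C3RL4 cells exposed to test compounds for 6 hr at 37 C. Reduced luminescence, read 30 min after detection reagent, indicated pathway antagonism.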

[13] = qHTS assay to identify small molecule agonists of the retinoic acid receptor (RAR) signaling pathway (AID 1159553); also: potency is read from the fitted curve at half-maximal effect
Procedure, shortened: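 Cell line C3RL4, RARE luciferase reporter. Treatment: compounds in DMSO, 6 hr, 37 C, 5% CO2, after overnight plating. Detection: luminescence, 30 min RT after reagent.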

[14] = qHTS assay to identify small molecule antagonists of the retinoid-related orphan receptor gamma (ROR-gamma) signaling pathway - cell viability counter screen (AID 1159520); also: nearly all actives have a fitted effect of over 50% in size
Procedure, shortened: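 Tet-on ROR gamma CHO cells (1,000/well) were plated 4 hr, given compounds in DMSO for 2 hr at 37 C, then induced with 1 uM final doxycycline for 16 hr. Viability was read as ATP by CellTiter-Glo luminescence after 30 min.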

[15] = molecular target: Retinoic acid receptor RXR-alpha (Homo sapiens) (UniProt P19793); experiment: qHTS assay to identify small molecule agonists of the RXR signaling pathway (AID 1159527; calls by dose curve; also: nearly all actives have a fitted effect of over 35% in size)
Procedure, shortened: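 Cells plated at 2,000/well, rested 5 hr at 37 C, pin-dosed with DMSO compound solutions, incubated 16 hr, then loaded with B/G FRET substrate for 2 hr at RT before dual-emission fluorescence reading.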

Sequence of Retinoic acid receptor RXR-alpha (Homo sapiens) (P19793 whole entry, looked up): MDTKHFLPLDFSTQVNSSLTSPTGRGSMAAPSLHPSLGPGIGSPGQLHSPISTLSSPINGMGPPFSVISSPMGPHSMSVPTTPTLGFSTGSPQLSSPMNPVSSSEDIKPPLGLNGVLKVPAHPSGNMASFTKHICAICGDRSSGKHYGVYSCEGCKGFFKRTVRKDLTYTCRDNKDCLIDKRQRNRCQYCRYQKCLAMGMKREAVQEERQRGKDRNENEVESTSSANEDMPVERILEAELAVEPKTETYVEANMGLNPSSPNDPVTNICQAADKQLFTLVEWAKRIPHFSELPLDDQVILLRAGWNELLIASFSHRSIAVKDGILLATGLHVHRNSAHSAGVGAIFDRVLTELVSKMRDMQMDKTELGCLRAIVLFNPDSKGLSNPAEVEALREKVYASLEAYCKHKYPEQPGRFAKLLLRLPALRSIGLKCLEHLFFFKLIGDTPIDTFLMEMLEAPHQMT

Structure (SMILES) | outcome [1] | outcome [2] | outcome [3] | outcome [4] | outcome [5] | outcome [6] | Potency [7] | outcome [8] | Potency [9] | Potency [10] | outcome [11] | outcome [12] | Potency [13] | Potency [14] | outcome [15]
C[C@H]1C[C@H]2[C@@H]3CCC4=CC(=O)C=C[C@]4(C)[C@@]3(F)[C@@H](O)C[C@]2(C)[C@@]1(O)C(=O)COP(=O)(O)O | inactive | inactive | inactive | inactive | inactive | inactive | inactive | inactive | inactive | inactive | inactive |  |  |  | 
O=C(O)c1ccc(O)c(O)c1 | inactive |  | inactive | inactive | inactive | inactive | inactive | inactive | inactive | inactive | inactive | inactive | inactive |  | 
FC(F)(Cl)C(F)(Cl)Cl |  |  | inactive | inactive | inactive | inactive | inactive | inactive | inactive | inactive | inactive |  |  |  | 
Cc1ccc2ccccc2c1[N+](=O)[O-] | inactive | inactive | inactive | inactive | inactive | inactive | inactive | inactive | inactive | inactive | inactive | inactive | inactive |  | 
Cc1ccc(NC=O)c(C)c1 | inactive | inactive | inactive | inactive | inactive | inactive |  | inactive | inactive | inactive | inactive |  |  | inactive | 
CC1(C)CC(=O)CC(C)(C)N1 | inactive |  | inactive | inactive | inactive | inactive | inactive | inactive | inactive | inactive | inactive |  |  |  | 
CCCCCCCCCCCCSC#N | inactive |  | inactive | inactive | inactive | inactive |  | inactive | inactive | inactive | inactive |  |  | inactive | 
C=CC(C)(O)CC/C=C(/C)CCC=C(C)C (configuration not stated) |  | inactive | inactive | inactive | inactive | inactive | inactive | inactive | inactive | inactive | inactive |  |  |  | 
COc1ccc(CN(CCN(C)C)c2ncccn2)cc1 |  |  | inactive | inactive | inactive | inactive |  | inactive |  | inactive | inactive | inactive |  | inactive | inactive
O=C(OCCOCCOCCOC(=O)c1ccccc1)c1ccccc1 | inactive | inactive | inactive | inactive | inactive | inactive | inactive | inactive | inactive | inactive | inactive | inactive |  |  | 
CCc1ccc2c(c1)C(=O)c1ccccc1C2=O | inactive | inactive | inactive | inactive | inactive | inactive | inactive | inactive | inactive | inactive | inactive | inactive | 1720 nM (active) |  | 
CCN(CCCCOC(=O)c1ccc(OC)c(OC)c1)C(C)Cc1ccc(OC)cc1 (configuration not stated) | inactive |  | inactive | inactive | inactive | inactive | inactive | inactive | inactive |  | inactive | inactive |  |  | 
CCCCCCCCS | inactive | inactive | inactive | inactive | inactive | inactive |  | inactive | inactive | inactive |  | inactive | inactive | inactive | 
CC(C)=CCC[C@H](C)CCO | inactive |  | inactive | inactive | inactive | inactive |  | inactive | inactive | inactive |  | inactive |  | inactive | 
CC1(COc2ccc(CC3SC(=O)NC3=O)cc2)CCCCC1 (configuration not stated) | inactive | inactive | inactive | inactive | inactive | inactive | inactive | inactive | inactive | inactive |  |  |  |  | 
COC(=O)Cc1cccc2ccccc12 |  | inactive | inactive | inactive | inactive | inactive |  | inactive | inactive | inactive | inactive |  |  | inactive | 
O=C(O)COCC(=O)O | inactive |  | inactive | inactive | inactive | inactive | inactive | inactive | inactive | inactive | inactive | inactive | inactive |  | 
CCCOC(C)=O |  | inactive | inactive | inactive | inactive | inactive | inactive | inactive | inactive | inactive |  | inactive | inactive |  | 
CCCCCCC/C=C/C=O | inactive |  | inactive | inactive | inactive | inactive |  | inactive | inactive |  | inactive |  | inactive | inactive | 
N#CCCCC(C#N)CCC#N (configuration not stated) | inactive |  | inactive | inactive | inactive | inactive | inactive | inactive | inactive | inactive | inactive | inactive |  |  | 
CCC(=O)O[C@]1(C(=O)COC)[C@@H](C)C[C@H]2[C@@H]3CCC4=CC(=O)C=C[C@]4(C)C3(F)[C@@H](O)C[C@@]21C (some centres not stated) | inactive | inactive | inactive | inactive | inactive | inactive |  | inactive | inactive | inactive | inactive |  | inactive |  | 
Sc1nc(S)nc(S)n1 |  | inactive | inactive | inactive | inactive | inactive |  | inactive | inactive | inactive | inactive |  |  | inactive | 
Cc1cc(SC2=C(O)C[C@@](CCc3ccc(N)cc3)(C(C)C)OC2=O)c(C(C)(C)C)cc1CO | inactive |  | inactive | inactive | inactive | inactive |  | inactive | inactive | inactive |  |  |  |  | 
Oc1ccc(CCNCCCCCCNCCc2ccccc2)cc1O |  | inactive | inactive | inactive | inactive | inactive |  | inactive | inactive |  | inactive | inactive | inactive | inactive | 
